# From ChEMBL document CHEMBL3988442, “University of Dundee, Small-Polar-MMV Screening Library” (2021)
# Among all 69,000 compounds or so, about 1,000 (1.4%) showed an effect of 50% or more. The full list was thinned out, with strong results kept by preference.
# Tested on: Leishmania donovani
# Test: Leishmania intramacrophage assay
# Type: functional, organism-based
# Design: scale not given: in the data most compounds retested in dose-response had high values
smiles,measurement,setting,value
CN(CC(=O)Nc1ccccc1C(=O)NC1CC1)Cc1ccccc1Cl,Percent Effect,"30.3 µM, […]",31.64%
Cc1c(-c2cc(C(F)(F)F)nc(N3CCC(N)CC3)n2)cnn1C,Percent Effect,"30.3 µM, […]",81.41%
CN1CCOC(CNCC(=O)NCCC2=CCCCC2)C1 (centres undefined),Percent Effect,"30.3 µM, […]",0.5751%
Cc1nn(C)c(C)c1-c1cnc(C2CCCN(S(C)(=O)=O)C2)cn1 (centres undefined),Percent Effect,"30.3 µM, […]",19.29%
Cc1c(C(=O)O)cnn1-c1ccc(-c2nc(C3CC3)no2)cn1,Percent Effect,"30.3 µM, […]",11.33%
CC(C)Cc1cc(NC(=O)c2cc(Cl)c[nH]2)n(C)n1,Percent Effect,30 µM,-56.19%
N#Cc1cccc(N2CCCC(CO)(Cc3ccccc3F)C2)n1 (centres undefined),Percent Effect,"30.3 µM, […]",29.41%
N#Cc1cccnc1N1CCCC(CO)(Cc2ccccc2F)C1 (centres undefined),Percent Effect,"30.3 µM, […]",2.884%
COc1cc(N2CCCC(CO)(Cc3ccccc3F)C2)ncn1 (centres undefined),Percent Effect,"30.3 µM, […]",63.9%
CC(=O)c1ccc(N2CCCC(CO)(Cc3ccccc3F)C2)nc1 (centres undefined),Percent Effect,"30.3 µM, […]",13.31%
Nc1cc(N2CCCC(CO)(Cc3ccccc3F)C2)nc(N)n1 (centres undefined),Percent Effect,"30.3 µM, […]",94.26%
OCC1(Cc2ccccc2F)CCCN(c2ccc3ccccc3n2)C1 (centres undefined),Percent Effect,"30.3 µM, […]",23.98%
CC(C)(C)c1cn2nc(N3CCC[C@@H]3CO)sc2n1,Percent Effect,"30 µM, 30.03 µM",20.83%
CN(C)C(=O)N1CCN(C(=O)c2ccc(Cl)c(Cl)c2)C(C)(C)C1,Percent Effect,"30.3 µM, […]",36.34%
CCc1nc(N2CCN(CCOC)CC2)c2cnn(C)c2n1,Percent Effect,"30.3 µM, […]",9.143%
CCNC(=O)CN(CC)C(=O)Cc1csc(C(C)C)n1,Percent Effect,"30.3 µM, […]",17.83%
Cc1ncccc1CNCC1COC2(CCCCC2)O1 (centres undefined),Percent Effect,"30.3 µM, […]",19.04%
Cc1nc(NCCCn2cccn2)c2c(n1)c(C)nn2C,Percent Effect,"30.3 µM, […]",-31.03%
O=C(CNC(=O)c1cnc2ccccc2c1O)NCCCn1ccnc1,Percent Effect,"30.3 µM, […]",15.36%
CN(CCO)C[C@@H]1CN(Cc2ccccc2C#N)C[C@@H]1CO,Percent Effect,"30.3 µM, […]",12.29%
CN(C)C[C@@H]1CN(C2CCN(c3ccccc3Cl)CC2)C[C@@H]1CO,Percent Effect,"30.3 µM, […]",52.98%
CN(CCO)C[C@@H]1CN(Cc2ccccc2-c2ccccc2)C[C@@H]1CO,Percent Effect,"30.3 µM, […]",83.9%
CN1CCN(C[C@@H]2CN(C3Cc4ccccc4C3)C[C@@H]2CO)CC1,Percent Effect,"30.3 µM, […]",4.168%
CN(CCO)C[C@@H]1CN(C(=O)Cc2ccc3ccccc3c2)C[C@@H]1CO,Percent Effect,"30.3 µM, […]",-1.562%
CN(C)C[C@@H]1CN(C(=O)Cc2ccccc2)C[C@@H]1CO,Percent Effect,"30.3 µM, […]",22.9%
Cc1ccccc1CN1C[C@@H](CN(C)CCO)[C@@H](CO)C1,Percent Effect,"30.3 µM, […]",5.953%
Cc1cc(F)ccc1N1CCC(N2C[C@@H](CN(C)C)[C@@H](CO)C2)CC1,Percent Effect,"30.3 µM, […]",95.44%
CN(CCO)C[C@@H]1CN(C2CCN(c3ccccc3Cl)CC2)C[C@@H]1CO,Percent Effect,"30.3 µM, […]",89.6%
CN(CCO)C[C@@H]1CN(C(=O)c2c(F)cccc2Cl)C[C@@H]1CO,Percent Effect,"30 µM, 30.03 µM",27.13%
CN(C)C[C@@H]1CN(C(=O)c2cc(F)ccc2F)C[C@@H]1CO,Percent Effect,"30.3 µM, […]",22.29%
Cc1cc(F)ccc1N1CCC(N2C[C@@H](C)[C@@](C)(O)C2)CC1,Percent Effect,"30.3 µM, […]",44.3%
O=C(NCCSCc1ccco1)c1ccc(N2CCOCC2)cc1,Percent Effect,"30.3 µM, […]",-4.352%
CCc1nnc2n1CCN(C(=O)c1nc(-c3ccco3)sc1C)C2,Percent Effect,30 µM,1.353%
O=C(O)C(F)(F)F.O=C(c1ccoc1)N1C[C@@H]2OCCN(c3ncccn3)[C@@H]2C1,Percent Effect,"30.3 µM, […]",10.14%
CCc1nccn1-c1nccnc1C1CCCN(C(=O)COC)C1 (centres undefined),Percent Effect,"30.3 µM, […]",11.67%
Cc1cc(=O)[nH]c(NCCNC(=O)C(c2ccc(F)cc2)N(C)C)n1 (centres undefined),Percent Effect,"30 µM, 30.03 µM",-13%
OCC1(NCc2cnc(-c3cccs3)s2)CCOCC1,Percent Effect,"30.3 µM, […]",16.11%
O=C(C1CC=CC1)N1CCC2(CCC(=O)N2Cc2cccc(F)c2)CC1,Percent Effect,"30.3 µM, […]",15.71%
CCOc1ccc(Cl)c(C(=O)NC(Cc2ccccc2)C(N)=O)n1 (centres undefined),Percent Effect,"30.3 µM, […]",6.553%
CN(C)S(=O)(=O)CCCOc1cccc(-n2ccnc2)c1,Percent Effect,"30.3 µM, […]",-0.5544%
CN(C)C[C@@H]1CN(C2CCN(c3ccc(Cl)cc3)CC2)C[C@@H]1CO,Percent Effect,"30.3 µM, […]",93.76%
Cc1ccc(N2CCC(N3C[C@@H](CN(C)C)[C@@H](CO)C3)CC2)cc1,Percent Effect,"30.3 µM, […]",38.77%
CNC(=O)CN(C)C1CCN(c2ccc(Cl)cc2)CC1,Percent Effect,"30.3 µM, […]",24.19%
OC(COCc1cccs1)Cn1cc(Cl)cn1 (centres undefined),Percent Effect,"30.3 µM, […]",11.71%
CC(C)N1CCN(C(=O)c2csc3nc(-c4ccc(Cl)cc4)cn23)CC1,Percent Effect,"30.3 µM, […]",11.51%
CCC1CN(C(=O)c2csc3nc(-c4ccc(Cl)cc4)cn23)CCN1 (centres undefined),Percent Effect,"30.3 µM, […]",94.25%
O=C(c1csc2nc(-c3ccc(Cl)cc3)cn12)N1CCCC(CO)C1 (centres undefined),Percent Effect,"30.3 µM, […]",-3.231%
CN(CC1CCOCC1)C(=O)NCCCN1CCCCC1,Percent Effect,"30.3 µM, […]",19.46%
O=C(c1ccncc1)N1CCC(c2nc(O)cc(-c3cccnc3)n2)C1 (centres undefined),Percent Effect,"30 µM, 30.03 µM",-2.25%
Cc1cc2occ(CC(=O)N3CCC(O)(CN(C)C)C3)c2cc1Cl (centres undefined),Percent Effect,"30.3 µM, […]",50.58%
CN(C)CC1(O)CCN(C(=O)Cc2ccc(Cl)c(Cl)c2)C1 (centres undefined),Percent Effect,"30.3 µM, […]",1.329%
Cc1cc2occ(CC(=O)N3CCC4(CCCN(C)C4=O)C3)c2cc1Cl (centres undefined),Percent Effect,"30.3 µM, […]",10.63%
O=C(O)[C@@H]1CCN(C(=O)Cc2ccccn2)[C@@H]1c1ccc(F)cc1,Percent Effect,"30.3 µM, […]",8.228%
CCO[C@H]1C[C@@H](O)C12CCN(C(=O)CC(F)(F)F)CC2,Percent Effect,"30.3 µM, […]",-0.6132%
